Results filed as inconclusive are left out. Active and inactive are the calls of the source. How the source made its calls, unless noted: active means hit-call score of the fitted dose curve at least 0.9, where 1 is the maximum; inconclusive means response in the unintended direction; inactive means score below 0.9.
Tests used:
[1] = read-out: alkyl and aryl transferase (GSTA2), GSTA2 (gene 2939); assay: CLD_GSTA2_24hr: CellzDirect (CLD) Gene Expression Assay for alkyl and aryl transferase (GSTA2) at 24 hours (AID 2283693)
Summary of the method: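 Primary human hepatocytes (two donor preparations) dosed daily for two days with chemicals at multiple concentrations (vehicle 0.2% DMSO); GSTA2 mRNA at 24 h measured by qNPA chemiluminescence, gain-of-signal versus DMSO.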

[2] = read-out: ABC Transporter (ABCB1), ABCB1 (gene 5243); assay: CLD_ABCB1_48hr: CellzDirect (CLD) Gene Expression Assay for ABC Transporter (ABCB1) at 48 hours (AID 2283695);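 on AC50: potency for induction meaning increase of mRNA over DMSO vehicle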
Summary of the method: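 Primary human hepatocytes from two donor preparations dosed daily on two consecutive days with 0.2% DMSO vehicle. Harvest at 48 h. ABCB1 mRNA quantified by qNPA with chemiluminescence and fitted for gain of signal versus DMSO.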

[3] = read-out: glucuronosyltransferase (UGT1A1), UGT1A1 (gene 54658); assay: CLD_UGT1A1_24hr: CellzDirect (CLD) Gene Expression Assay for glucuronosyltransferase (UGT1A1) at 24 hours (AID 2283696)
Summary of the method: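 Primary human hepatocytes from two donor preparations were dosed (0.2% DMSO vehicle) and harvested at 24 h; UGT1A1 mRNA induction was quantified by chemiluminescent qNPA, fitted as gain relative to DMSO.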

[4] = read-out: Cytochrome P450 2C19 (Homo sapiens) (UniProt P33261); assay: CLD_CYP2C19_48hr: CellzDirect (CLD) Gene Expression Assay for xenobiotic metabolism (CYP2C19) at 48 hours (AID 2283700);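 further: fitted upward so actives raise CYP2C19 mRNA above the 0.2% DMSO vehicle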
Summary of the method: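 Primary human hepatocytes (two donor preparations) dosed daily for two days, harvested at 48 h; CYP2C19 mRNA induction measured by qNPA chemiluminescence. Gain-of-signal fitted relative to 0.2% DMSO vehicle as baseline.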

[5] = read-out: Cytochrome P450 2C9 (Homo sapiens) (UniProt P11712); assay: CLD_CYP2C9_48hr: CellzDirect (CLD) Gene Expression Assay for xenobiotic metabolism (CYP2C9) at 48 hours (AID 2283701; active means hit-call score of the fitted dose curve at least 0.9, where 1 is the maximum; inactive means score below 0.9)
Summary of the method: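 Primary human hepatocytes (two donor preparations) dosed daily for two days with test chemicals, 0.2% DMSO vehicle; harvested at 48 h. mRNA induction quantified by qNPA chemiluminescence, fitted for gain of signal against DMSO baseline; cytotoxicity annotated from phase-contrast morphology.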

[6] = read-out: xenobiotic metabolism (CYP1A2), CYP1A2 (gene 1544); assay: CLD_CYP1A2_48hr: CellzDirect (CLD) Gene Expression Assay for xenobiotic metabolism (CYP1A2) at 48 hours (AID 2283703)
Summary of the method: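 Primary human hepatocytes from two donor preparations were dosed daily for two days at multiple concentrations in 0.2% DMSO vehicle. CYP1A2 mRNA was measured at 48 hours by chemiluminescent quantitative nuclease protection assay, with gain of signal fitted versus DMSO and cytotoxicity annotated from morphology.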

[7] = read-out: Broad substrate specificity ATP-binding cassette transporter ABCG2 (Homo sapiens) (UniProt Q9UNQ0); assay: CLD_ABCG2_48hr: CellzDirect (CLD) Gene Expression Assay for ABC Transporter (ABCG2) at 48 hours (AID 2283704);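 on AC50: potency for induction of ABCG2 mRNA above the DMSO baseline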
Summary of the method: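 Primary human hepatocytes from two donors, dosed daily for 2 days, 0.2% DMSO vehicle, several concentrations. ABCG2 mRNA at 48 h by qNPA chemiluminescence, gain fitted versus DMSO; cytotoxicity flagged by morphology.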

[8] = read-out: alkyl and aryl transferase (GSTA2), GSTA2 (gene 2939); assay: CLD_GSTA2_48hr: CellzDirect (CLD) Gene Expression Assay for alkyl and aryl transferase (GSTA2) at 48 hours (AID 2283708);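 further: active means mRNA induction above DMSO vehicle baseline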
Summary of the method: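 Primary human hepatocytes dosed daily for two days (0.2% DMSO vehicle), harvested at 48 h. GSTA2 mRNA induction measured by quantitative nuclease protection assay with chemiluminescent imaging, fitted for gain of signal relative to DMSO.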

[9] = read-out: glucuronosyltransferase (UGT1A1), UGT1A1 (gene 54658); assay: CLD_UGT1A1_48hr: CellzDirect (CLD) Gene Expression Assay for glucuronosyltransferase (UGT1A1) at 48 hours (AID 2283709);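 further: actives increase expression relative to DMSO so potency refers to induction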
Summary of the method: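 Human primary hepatocytes dosed daily for two days (0.2% DMSO vehicle), harvested at 48 h. UGT1A1 mRNA induction measured by quantitative nuclease protection assay with chemiluminescence; gain of signal versus DMSO; cytotoxicity flagged from morphology.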

[10] = read-out: sulfotransferase (SULT2A), SULT2A1 (gene 6822); assay: CLD_SULT2A_48hr: CellzDirect (CLD) Gene Expression Assay for sulfotransferase (SULT2A) at 48 hours (AID 2283710);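 further: hits raise SULT2A1 transcript above the 0.2% DMSO vehicle baseline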
Summary of the method: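 Primary human hepatocytes (two donor preparations) dosed daily for two days with chemicals at multiple concentrations, vehicle 0.2% DMSO; SULT2A1 mRNA induction at 48 h by quantitative nuclease protection assay, chemiluminescent read-out, fitted for gain of signal versus DMSO.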

[11] = STM_H9_OrnithineISnorm_perc: Stemina devTOX quickPredict H9 human embryonic stem cell (hESC)-based Assay for Ornithine (ORN) Metabolite Biomarker, Normalized (AID 2283712; active means hit-call score of the fitted dose curve at least 0.9, where 1 is the maximum; inactive means score below 0.9;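 further: ornithine released into spent medium during last day measured by mass spectrometry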)
Summary of the method: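 Undifferentiated pluripotent H9 hESCs were exposed to compound for 72h, with media and compound replaced every 24h. Ornithine in final 24-h conditioned media was measured by UPLC-HRMS, normalized to 13C-labeled spike-in standard and to median 0.1% DMSO control.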

[12] = STM_H9_CystineISnorm_perc: Stemina devTOX quickPredict H9 human embryonic stem cell (hESC)-based Assay for Cystine (CYSS) Metabolite Biomarker, Normalized (AID 2283713; active means hit-call score of the fitted dose curve at least 0.9, where 1 is the maximum; inactive means score below 0.9)
Summary of the method: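 Undifferentiated H9 hESCs were exposed to compound for 72h, with medium and compound replaced every 24h. Final-24h conditioned medium was deproteinized and analyzed by UPLC-HRMS. Cystine EIC area was normalized to spiked C13 standard and 0.1% DMSO median.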

[13] = read-out: organic anion transporter (SLCO1B1), SLCO1B1 (gene 10599); assay: CLD_SLCO1B1_24hr: CellzDirect (CLD) Gene Expression Assay for organic anion transporter (SLCO1B1) at 24 hours (AID 2283690)
Summary of the method: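 Primary human hepatocytes (two donor preparations) dosed daily for two days with chemicals at multiple concentrations, 0.2% DMSO vehicle. SLCO1B1 mRNA at 24 h measured by qNPA chemiluminescence; induction fitted relative to DMSO.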

[14] = read-out: xenobiotic metabolism (CYP1A1), CYP1A1 (gene 1543); assay: CLD_CYP1A1_48hr: CellzDirect (CLD) Gene Expression Assay for xenobiotic metabolism (CYP1A1) at 48 hours (AID 2283705)
Summary of the method: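 Primary human hepatocytes from two donors dosed daily for two days at multiple concentrations, 0.2% DMSO vehicle; CYP1A1 mRNA induction at 48 h by qNPA chemiluminescence. Cytotoxicity noted by phase-contrast morphology.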

[15] = read-out: HMG-CoA synthase (HMGCS2), HMGCS2 (gene 3158); assay: CLD_HMGCS2_48hr: CellzDirect (CLD) Gene Expression Assay for HMG-CoA synthase (HMGCS2) at 48 hours (AID 2283711)
Summary of the method: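 Primary human hepatocytes from two donors dosed daily for two days, 0.2% DMSO vehicle. HMGCS2 mRNA measured 48 h after dosing by quantitative nuclease protection assay with chemiluminescent read-out; induction fitted relative to DMSO, cytotoxicity flagged by microscopy.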

[16] = CEETOX_H295R_MTT_cell_viability: Viability Assessment in the CeeTox HT-H295R MTT Assay (AID 2283718; active means hit-call score of the fitted dose curve at least 0.9, where 1 is the maximum; inactive means score below 0.9;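 on AC50: curve fitted both ways so AC50 may mark viability loss or gain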)
Summary of the method: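 MTT reduction (0.5 mg/ml, 4 h at 37 C; absorbance at 570 and 650 nm) gave viability as background-corrected percent change versus controls. H295R cells had 48 h forskolin (10 uM) prestimulation, then 48 h chemical exposure at 0.1% DMSO.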

[17] = read-out: Cytochrome P450 3A4 (Homo sapiens) (UniProt P08684); assay: CLD_CYP3A4_24hr: CellzDirect (CLD) Gene Expression Assay for xenobiotic metabolism (CYP3A4) at 24 hours (AID 2283689)
Summary of the method: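 Primary human hepatocytes from two donors dosed daily with fresh compound for two days, 0.2% DMSO vehicle. CYP3A4 mRNA at 24 hr by qNPA chemiluminescence; gain-of-signal fit versus DMSO, cytotoxicity flagged by morphology.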

[18] = CLD_ACTIN_48hr: CellzDirect (CLD) Gene Expression Assay for Baseline Control (Actin) at 48 hours (AID 2283702)
Summary of the method: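 Primary human hepatocytes (two donor preparations) dosed daily for two days with ToxCast chemicals at multiple concentrations versus 0.2% DMSO vehicle; harvested at 48 h. Actin mRNA measured as a background control by quantitative nuclease protection assay with chemiluminescence.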

[19] = read-out: organic anion transporter (SLCO1B1), SLCO1B1 (gene 10599); assay: CLD_SLCO1B1_48hr: CellzDirect (CLD) Gene Expression Assay for organic anion transporter (SLCO1B1) at 48 hours (AID 2283707)
Summary of the method: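 Primary human hepatocytes from two donor preparations dosed daily for two days with multiple concentrations, 0.2% DMSO vehicle. SLCO1B1 mRNA at 48 h by quantitative nuclease protection assay, chemiluminescence; gain-of-signal fitted versus DMSO.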

[20] = read-out: Cytochrome P450 2B6 (Homo sapiens) (UniProt P20813); assay: CLD_CYP2B6_48hr: CellzDirect (CLD) Gene Expression Assay for xenobiotic metabolism (CYP2B6) at 48 hours (AID 2283699);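 further: actives raise transcript level above DMSO so potency reflects induction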
Summary of the method: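 Primary human hepatocytes dosed daily for two days over multiple concentrations, 0.2% DMSO vehicle; CYP2B6 mRNA quantified at 48 h by qNPA chemiluminescence. Induction fitted as gain of signal versus DMSO; cytotoxicity annotated by morphology.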

Measured: AC50

Cytochrome P450 3A4 (Homo sapiens), sequence (P08684 whole entry, looked up): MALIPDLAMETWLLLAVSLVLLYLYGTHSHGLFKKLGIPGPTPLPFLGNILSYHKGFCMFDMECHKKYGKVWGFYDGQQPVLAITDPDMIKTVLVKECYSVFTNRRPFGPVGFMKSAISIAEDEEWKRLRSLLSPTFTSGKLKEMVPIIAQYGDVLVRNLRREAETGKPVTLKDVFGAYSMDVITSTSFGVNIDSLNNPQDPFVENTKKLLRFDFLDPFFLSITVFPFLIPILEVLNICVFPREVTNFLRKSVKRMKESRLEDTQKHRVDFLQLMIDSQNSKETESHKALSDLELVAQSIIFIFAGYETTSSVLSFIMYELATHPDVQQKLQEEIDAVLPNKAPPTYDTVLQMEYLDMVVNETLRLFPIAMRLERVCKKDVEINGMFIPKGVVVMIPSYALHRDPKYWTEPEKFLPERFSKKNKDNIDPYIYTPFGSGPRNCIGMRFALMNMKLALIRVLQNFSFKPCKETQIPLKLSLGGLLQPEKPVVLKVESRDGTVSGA
Cytochrome P450 2C19 (Homo sapiens), sequence (P33261 whole entry, looked up): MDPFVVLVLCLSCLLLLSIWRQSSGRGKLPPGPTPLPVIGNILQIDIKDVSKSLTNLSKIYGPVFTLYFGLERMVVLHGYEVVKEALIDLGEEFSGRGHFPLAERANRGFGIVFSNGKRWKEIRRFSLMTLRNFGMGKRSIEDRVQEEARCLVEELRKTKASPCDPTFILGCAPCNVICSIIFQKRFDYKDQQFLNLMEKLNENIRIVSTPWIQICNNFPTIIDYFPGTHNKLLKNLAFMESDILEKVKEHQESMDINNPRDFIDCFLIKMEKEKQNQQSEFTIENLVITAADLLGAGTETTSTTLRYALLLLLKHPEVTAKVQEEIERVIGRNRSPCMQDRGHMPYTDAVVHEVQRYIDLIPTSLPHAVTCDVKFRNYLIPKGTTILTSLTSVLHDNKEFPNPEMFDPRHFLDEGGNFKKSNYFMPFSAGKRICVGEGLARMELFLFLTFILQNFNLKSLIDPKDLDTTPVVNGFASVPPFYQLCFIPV
Broad substrate specificity ATP-binding cassette transporter ABCG2 (Homo sapiens), sequence (Q9UNQ0 whole entry, looked up): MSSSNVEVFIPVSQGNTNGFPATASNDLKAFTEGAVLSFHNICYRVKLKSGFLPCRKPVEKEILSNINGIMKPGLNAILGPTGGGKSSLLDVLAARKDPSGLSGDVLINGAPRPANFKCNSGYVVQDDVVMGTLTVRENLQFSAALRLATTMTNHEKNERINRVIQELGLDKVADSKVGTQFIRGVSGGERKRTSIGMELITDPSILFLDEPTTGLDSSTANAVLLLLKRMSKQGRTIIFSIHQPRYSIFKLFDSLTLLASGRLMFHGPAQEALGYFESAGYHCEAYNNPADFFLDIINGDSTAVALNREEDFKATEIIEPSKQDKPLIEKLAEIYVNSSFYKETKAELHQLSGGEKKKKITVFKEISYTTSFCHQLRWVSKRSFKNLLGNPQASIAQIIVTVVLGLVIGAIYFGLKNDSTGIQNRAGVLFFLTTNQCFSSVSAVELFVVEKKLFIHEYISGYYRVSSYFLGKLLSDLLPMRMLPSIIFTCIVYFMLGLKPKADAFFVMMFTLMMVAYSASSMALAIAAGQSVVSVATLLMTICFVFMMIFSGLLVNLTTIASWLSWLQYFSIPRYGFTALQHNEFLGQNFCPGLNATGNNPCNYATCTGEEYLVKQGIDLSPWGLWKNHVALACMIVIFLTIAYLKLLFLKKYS

C=CCC1=C(C)[C@@H](OC(=O)[C@@H]2[C@@H](C=C(C)C)C2(C)C)CC1=O
active: [3] 20 µM | [9] 7.38 µM
inactive: [1] | [2] | [4] | [5] | [6] | [7] | [8] | [10] | [11] | [12]

C=CCC1=C(C)C(OC(=O)C2C(C=C(C)C)C2(C)C)CC1=O (stereo unspecified)
inactive: [13] | [1] | [2] | [6] | [7] | [14] | [8] | [10] | [15]
active: [9] 11.1 µM | [16] 9.99 µM

N#CC(CCc1ccc(Cl)cc1)(Cn1cncn1)c1ccccc1 (stereo unspecified)
active: [17] 1.9 µM | [6] 2.3 µM | [14] 2.53 µM | [10] 20 µM
inactive: [1] | [2] | [4] | [18] | [7] | [8] | [9] | [15] | [16]

COC(=O)C=C(C)OP(=O)(OC)OC
inactive: [13] | [2] | [3] | [4] | [18] | [6] | [7] | [14] | [8] | [9] | [10]

CS/C(C)=N/OC(=O)N(C)SN(C)C(=O)O/N=C(\C)SC
not listed: [5] | [8] | [11] | [12] | [13] | [16] | [17] | [20]
inactive: all other assays above

CNC(=S)S
active: [6] 20 µM
inactive: [18] | [7] | [14] | [8] | [9] | [16]

N#Cc1nn(-c2c(Cl)cc(C(F)(F)F)cc2Cl)c(N)c1S(=O)C(F)(F)F (stereo unspecified)
active: [17] 1.89 µM | [2] 4.65 µM | [7] 31.6 µM | [8] 4.25 µM | [11] 35.5 µM | [12] 88.7 µM
inactive: [1] | [3] | [18] | [14] | [9] | [10]

O=C(O)COc1nc(Cl)c(Cl)cc1Cl
inactive: [17] | [2] | [3] | [5] | [6] | [7] | [14] | [9] | [15]

CCOP(=S)(OCC)SCn1c(=O)oc2cc(Cl)ccc21
inactive: [17] | [3] | [9] | [10] | [15] | [16]
active: [20] 1.06 µM | [6] 3.96 µM | [14] 13.9 µM

COP(N)(=O)SC (stereo unspecified)
inactive: [13] | [4] | [5] | [18] | [6] | [7] | [19] | [8] | [9] | [10] | [15]

CCCN(CCC)c1c([N+](=O)[O-])cc(S(N)(=O)=O)cc1[N+](=O)[O-]
inactive: [2] | [3] | [6] | [7] | [19] | [8] | [9]
active: [17] 11.1 µM | [14] 28.9 µM | [10] 6.29 µM

CO/C=C(/C(=O)OC)c1ccccc1Oc1cc(Oc2ccccc2C#N)ncn1
active: [2] 30.2 µM | [8] 20 µM
inactive: [1] | [3] | [5] | [18] | [7] | [9] | [11] | [12]

CCCCC(CC)COC(=O)c1ccccc1C(=O)OCC(CC)CCCC (stereo unspecified)
active: [12] 30 µM
not listed: [5] | [8] | [13] | [15] | [17] | [19] | [20]
inactive: all other assays above

CCNc1nc(Cl)nc(NCC)n1
active: [6] 8.97 µM | [14] 3.92 µM | [11] 0.053 µM
not listed: [2] | [5] | [8] | [15] | [17] | [18] | [20]
inactive: all other assays above

CON(C)C(=O)Nc1ccc(Cl)c(Cl)c1
active: [6] 1.27 µM | [14] 3.68 µM | [11] 50 µM | [12] 73.3 µM
inactive: [17] | [9] | [10] | [16]

— PubChem BioAssay (EPA / NIEHS)
